Compound activity as filed in PubChem BioAssay.
A549 tox: Nrf2 qHTS screen for inhibitors: counterscreen for cytotoxicity; actives 0.16% (n = 390,000); Potency, µM (highest dose often 46 µM), usual class: inhibitors; A549 ARE-Fluc cells, CellTiter-Fluor viability, 18-24 h
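A549 ARE_Fluc cells in 5% FBS OPTI-MEM were exposed to compounds in concentration-response for 18-24 h at 37 deg C. Viability was read by CellTiter-Fluor fluorescence (Ex 405/Em 525) after 30 min, before the luciferase read.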
Nrf2 ARE act: qHTS of Nrf2 Activators | AID 624171, 2012 | actives 0.31% (n = 410,000) | AREc32 ARE-luciferase reporter (MCF7-derived line), luminescence, 24 h | Potency, µM (series often up to 46.1 µM), most hits filed as activators; note: nearly all actives have a fitted effect of over 65% in size
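Quantitative high-throughput format: AREc32 reporter cells, 1000 per well, received compound by pin transfer and were incubated 24 hr at 37 deg C, 5% CO2, before Steady-Glo luminescence detection.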
Nrf2 block: Nrf2 qHTS screen for inhibitors. Potency, µM (series often up to 46 µM), most hits filed as inhibitors. A549 ARE-Fluc reporter, luciferase luminescence, 18-24 h. actives 2.1% (n = 360,000); note: nearly all actives have a fitted effect of over 60% in size
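Nrf2 function is reported as luminescence of an ARE-controlled luciferase in A549 cells. Compounds were tested at several concentrations, and a CellTiter-Fluor read on the same wells flagged cytotoxicity.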
Epigenetic reg: Quantitative High-Throughput Screen for Regulators of Epigenetic Control; Potency, µM (titrated, usually from 53.9 µM), hits mostly activators; AID 1865, 2009; murine LDR cells, GFP reporter derepression, 30 h; actives 0.2% (n = 280,000); note: nearly all actives have a fitted effect of over 60% in size
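GFP-positive cell count by laser-scanning cytometry (objects 20–120 um) after 30 h, 37 C compound exposure of murine LDR cells; reporter is CMV-GFP integrated at a silenced locus, inducible by HDAC or DNMT inhibitors.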
PINK1 modulator: A Quantitative High throughput Screen to Identify Chemical Modulators of PINK1 Expression; Potency, µM (titrated, usually from 76.6 µM), most hits filed as activators; actives 0.2% (n = 410,000); PINK1 immunofluorescence, high-content cytometry, 24 h; active = well fitted activation curve with a large enough effect; inconclusive = small, poorly fitted or top-dose-only effect; cell line not stated here; note: nearly all actives have a fitted effect of over 65% in size
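Cells are seeded, rested 12 hours, then given compound at five concentrations or DMSO for 24 hours. After fixation, blocking and antibody staining, PINK1 amount and mitochondrial localization are scored; CCCP serves as control.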
Hits are given with their value; i = inactive; ? = inconclusive; nt = not tested or not shown; [ ] = dose if it differs, or a comment. Hits are enriched below; roughly 2.4% of the tested compounds scored in any of these assays. Unless noted, calls come from the whole dose curve; as a rule, active = well fitted curve in the direction sought with a large enough effect; inconclusive = small, poorly fitted or top-dose-only effect, or another doubt; inactive = no such curve, though single readings can be large; an effect the other way counts as inactive or inconclusive.

SMILES	A549 tox	Nrf2 ARE act	Nrf2 block	Epigenetic reg	PINK1 modulator
CN(C)c1ccc(NC(=O)Cn2cc(S(=O)(=O)Cc3ccccc3Cl)c3ccccc32)cc1	i	i	i	i	i
COc1cc(OC)c(Nc2nc3ccccc3c3nncn23)cc1Cl	i	i	i	i	i
COc1ccc(-c2csc(N3CCN(C(=O)c4ccco4)CC3)n2)cc1	i	i	i	i	i
Cc1ccc(C(=O)N2CCCC(C(=O)c3ccc(Oc4ccccc4)cc3)C2)cn1 (stereo unspecified)	?	i	16µM	i	i
Cc1nc(SCC(=O)Nc2ccc(F)cc2)c(C#N)c(C)c1CC(=O)c1ccc(Br)cc1	12µM	i	13µM	i	i
O=C(NCC1(N2CCOCC2)CCCCCC1)c1cnn(-c2nccc(-c3ccco3)n2)c1C1CC1	nt	nt	nt	nt	i
CSc1ccc(-c2ccc(C(=O)NCC3CCCO3)c(N3CCC(O)CC3)n2)cc1 (stereo unspecified)	nt	nt	nt	nt	i
C#Cc1ccc(CN2CCC(C(=O)Nc3ccc(Oc4ccccc4)nc3)CC2)cc1	?	i	18µM	nt	i
CNC(=S)N1CCN(c2nc(-c3ccc(F)cc3)cs2)CC1	i	i	?	nt	i
O=C1/C(=C\c2cccc([N+](=O)[O-])c2O)SC(=S)N1Cc1ccccc1	?	i	16µM	nt	?
Oc1ccccc1-c1nc(/C=C/c2ccccc2)nn1-c1ccccc1	i	i	i	i	i
COc1ccc(C(=O)Oc2ccc(=O)n(-c3ccccc3)n2)cc1	nt	i	1.64µM	i	i
Cc1cccc(NC(=O)c2sc3cccc(Cl)c3c2Cl)c1	?	i	?	i	i
COc1cccc(N2C(=O)c3ccccc3C2=O)c1	i	nt	i	nt	nt
COc1cccc(NC(=O)COc2ccc(C(=S)N3CCN(C)CC3)cc2OC)c1	i	i	13µM	nt	i
O=C(Cn1nc(Cc2cccnc2)c2ccccc2c1=O)N1CCN(c2ccccn2)CC1	i	i	i	i	i
O=C(NCc1ccncc1)C(=O)N/N=C/c1ccc(OCc2ccccc2)cc1	i	i	i	i	i
NCCNc1ncnc2ccc(-c3ccc4c(c3)OCO4)cc12	i	nt	i	nt	nt
COc1ccc(N=C2NC(=O)/C(=C\C=C\c3ccco3)S2)cc1	i	13µM	i	i[10.1 µM]	i
CC(C(=O)c1ccccc1)[n+]1cccc(Cl)c1 (stereo unspecified)	nt	nt	nt	nt	i
Cc1ccc(-c2csc(NC(=O)c3ccc4c(=O)n5c(nc4c3)CCCCC5)n2)cc1	i	i[9.22 µM]	5.17µM	i	i
O=C(c1ccc(S(=O)(=O)c2cccc(Cl)c2)c([N+](=O)[O-])c1)N1CCN(c2ccccn2)CC1	?	i	16µM	i	i
Cc1ccc(NC2=Nc3ccccc3N3C2=Nc2c(c(C)nn2-c2ccccc2)C3c2ccc(O)c(O)c2)cc1 (stereo unspecified)	?	i	18µM	i	?
CCc1ccccc1NC(=O)CN1C(=O)CCSc2ccc(S(=O)(=O)N3CCCC3)cc21	i	i	nt	i	i
Cc1cccc(-c2nc(S(=O)(=O)c3ccccc3)c(N3CCN(c4ccccc4)CC3)o2)c1	i	i	i	i	i
SMILES	A549 tox	Nrf2 ARE act	Nrf2 block	Epigenetic reg	PINK1 modulator
Brc1cc(Br)c2ncnc(N3CCCCC3)c2c1	?	i	26µM	i	i
COc1ccc(S(=O)(=O)N2CCCCCC2)cc1C(=O)N(C)CC(=O)Nc1ccc(F)cc1	i	i	i	nt	i
Nc1ccc(C#Cc2ccc3c(=O)c4ccccc4oc3c2)cc1	i	i	10.3µM	nt	i
CC1CCC2(C1)N=C(Nc1nc3ccccc3o1)NC1=C2C(=O)CCC1 (stereo unspecified)	i	nt	i	nt	nt
CSc1nc2nc(C(F)(F)F)cc(-c3ccccc3)n2n1	i	14µM	i	i	i
CN1C(=O)c2cccc(NCCCN3C(=O)c4ccccc4C3=O)c2C1=O	i[1.84 µM]	i	i	?	7.1µM
Cc1csc2c(N3CCN(C(=O)Nc4ccccc4)CC3)ncnc12	i	i	8.2µM	i	i
O=C(Cn1nc(C(F)(F)F)c2c1CCCC2)Nc1ccc(Br)cc1	i	i	nt	i	?
COC(=O)c1ccccc1NC(=O)Cn1c(=O)cc(C)c2c(C)nn(C)c21	i	i	i	i	i
COc1c(S(=O)(=O)N2CCN(c3ccc(F)cc3)CC2)ccc(Cl)c1Cl	i	i	i	i	i
O=C(Nc1ccc(-c2cn3cccnc3n2)cc1)c1ccccc1F	i	i	nt	i	i
Cc1nc(-c2cccc(NC(=O)c3ccc(-n4nccc4C)cc3)c2)cs1	i	i	16µM	nt	i
Cn1cnc([N+](=O)[O-])c1NC(C)(C)C	i	i	nt	i	i
COc1ccc(C)cc1NC(=O)C(OC(=O)CNC(=O)c1ccccc1)c1ccccc1 (stereo unspecified)	i	nt	i	nt	nt
Cc1cccc(NC(=O)COC(=O)c2cccc3c2C(=O)c2ccccc2C3=O)c1C	i	i	14.6µM	i	i
C=C1C(=O)OC2C1CCC(C)=C1C(=O)C3OC3(C)C12 (stereo unspecified)	?	i	16µM	nt	i
c1coc(-c2nc3ccccc3s2)c1	i	11µM	?	nt	i
O=C(Nc1ccc(-c2nc3ccccc3o2)cc1)c1ccc(N2CCOCC2)c([N+](=O)[O-])c1	?	i	16µM	i	?
Cc1ccccc1Oc1nc2ccccn2c(=O)c1/C=C(\C#N)c1nc2ccccc2[nH]1	i	i	i	11µM	i
Cc1cc(C(=O)NC2CCCc3c2cnn3-c2ccc(C)c(C)c2)no1 (stereo unspecified)	i	i	10µM	nt	i
CCc1nc(-c2cc(S(=O)(=O)N3CCN(c4ccccc4)CC3)ccc2OC)no1	i	i	i	i	i
O=C(Nc1cccc(C(F)(F)F)c1)Nc1ccc2snnc2c1	?	i	20.6µM	i	?
CO[C@H]1[C@H](NC(=O)c2ccsc2)c2ccccc2C12CCN(Cc1cccc3ncccc13)CC2	nt	nt	nt	nt	i
COc1ccc(NC(=O)CC2C(=O)N(c3ccc(Cl)cc3)C(=S)N2CCc2ccncc2)cc1 (stereo unspecified)	?	i	nt	i	i
N#Cc1ccccc1NC(=O)CSC1=Nc2ccccc2C2CC=NN12 (stereo unspecified)	i	i	i	i	i
Cc1cc(OCC(=O)N2CCc3ccccc3C2)c2c(-c3ccccc3)cc(=O)oc2c1	i	i	16µM	i	i
